KDM4E inh: inhibitors of human JMJD2E histone demethylase; B2RXH2; JMJD2E catalytic domain, FDH-coupled NADH fluorescence (FDH is formaldehyde dehydrogenase); Potency, µM (highest dose often 57.1 µM), for inactives: at the highest dose activity change, negative = inhibition, hits mostly inhibitors; 230,000 tested, 1.6% active; active means well fitted inhibition curve with a large enough effect, not every such curve was filed as active; inconclusive means small, poorly fitted or top-dose-only effect, or another doubt; inactive means no such curve, though single readings can be large or run the other way;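 further: potency means the concentration at half of the fitted maximal effect; 0% = wells with enzyme and -100% = buffer wells without enzyme; nearly all actives have a fitted effect of over 50% in size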
Target sequence (B2RXH2 1-337 limits assumed): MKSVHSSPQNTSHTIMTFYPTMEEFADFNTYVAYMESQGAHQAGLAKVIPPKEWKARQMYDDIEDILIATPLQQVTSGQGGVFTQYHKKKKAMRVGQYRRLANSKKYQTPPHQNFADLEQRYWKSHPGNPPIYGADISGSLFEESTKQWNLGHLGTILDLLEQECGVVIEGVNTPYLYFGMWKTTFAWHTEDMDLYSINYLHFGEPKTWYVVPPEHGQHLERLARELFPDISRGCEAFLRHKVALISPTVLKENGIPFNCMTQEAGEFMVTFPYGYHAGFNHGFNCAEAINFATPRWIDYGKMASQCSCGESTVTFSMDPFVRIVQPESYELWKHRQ
HTT cytoprotect: protects HTT-Q103 PC12 cells, measured by ATP; PC12 HTT-Q103 induced, cytoprotection, ATP luminescence, 40 h; Potency, µM (highest dose often 56.4 µM), for inactives: cytoprotection (ATP increase), most hits filed as activators; 230,000 tested, 0.14% active; AID 1471; further: potency means the concentration at half of the fitted maximal effect; % of control where 0% means no effect; nearly all actives have a fitted effect of over 45% in size
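PC12 cells with ecdysone-inducible HTT exon 1 Q103-GFP, induced with 100 nM tebufenozide and co-treated with library compounds in a dose series (1536-well, 1500 cells/well). Cytoprotection read as ATP content by ATPlite luminescence.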
HTT aggregate: reduces HttQ103-GFP aggregates in PC12 cells | Potency, µM (top dose mostly 46.1 µM), inactives show at the highest dose activity change, negative = inhibition, actives largely listed as inhibitors | PC12 HttQ103-GFP aggregates, Acumen cytometry, 40 h | 220,000 tested, 1.1% active; further: potency means the concentration at half of the fitted maximal effect; on the % scale 0 is the no-effect control and ±100 the full control effect; nearly all actives have a fitted effect of over 60% in size
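Read-out: GFP aggregate count by laser scanning cytometer (488 nm excitation, 500-530 nm emission, 1–25 µm objects >6 SD above background). Cells: PC12, inducible HTTex1-Q103-GFP, 100 nM tebufenozide; compounds titrated.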
HPGD inh: blocks human HPGD enzyme activity | purified HPGD, NADH fluorescence kinetic, PGE2 substrate | Potency, µM, for inactives: at the highest dose activity change, negative = inhibition, most hits filed as inhibitors | 150,000 tested, 4.3% active; active means well fitted inhibition curve with a large enough effect, not every such curve was filed as active; inconclusive means small, poorly fitted or top-dose-only effect, or another doubt; inactive means no such curve, though single readings can be large or run the other way; further: potency means the concentration at half of the fitted maximal effect; on the % scale 0 is the no-effect control and ±100 the full control effect
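20 nM HPGD preincubated 15 min at room temperature with compound in 50 mM Tris-HCl pH 8, 0.01% Tween 20. Started with 1 mM NAD+ and 30 uM prostaglandin E2; NADH fluorescence (360/450 nm) read 5 times over 30-s intervals, last minus first.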
ALDH1A1 block: blocks purified human ALDH1A1 activity. Potency, µM (highest dose often 75.3 µM), for the others: at the highest dose activity, negative = inhibition, hits mostly inhibitors. P00352. Purified ALDH1A1, NADH fluorescence, propionaldehyde substrate. 220,000 tested, 7.3% active; active means well fitted inhibition curve with a large enough effect, not every such curve was filed as active; inconclusive means small, poorly fitted or top-dose-only effect, or another doubt; inactive means no such curve, though single readings can be large or run the other way;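 further: potency means the concentration at half of the fitted maximal effect; plate controls were no enzyme wells and a reference inhibitor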
CBFb RUNX1 block: CBF-beta/RUNX1 interaction disruption | Q01196+Q13951 | AlphaScreen CBFb-His/RUNX1-biotin binding, biochemical | Potency, µM (top dose mostly 59.8 µM), for inactives: top-dose activity, negative = inhibition, actives largely listed as inhibitors | 230,000 tested, under 10 active | AID 1477; further: % of control where 0% means no effect
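Room-temperature protein-protein interaction test with 30 nM each of His-tagged CBF-beta and biotinylated RUNX1, 15 min with compound, then 90 min with nickel plus streptavidin beads. Signal read in AlphaScreen mode.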
Numbers without * were called inactive; ? = inconclusive; · = not tested or not shown; ! = a repeat was not active; [ ] = dose if it differs, or a comment. This is a sample that favours compounds with a hit; in the whole collection about 9.8% have one here. Unless noted, the call rests on the fitted dose curve; in most records, active means well fitted curve in the direction sought with a large enough effect; inconclusive means small, poorly fitted or top-dose-only effect, or another doubt; inactive means no such curve, though single readings can be large; an effect the other way counts as inactive or inconclusive.

SMILES	KDM4E inh	HTT cytoprotect	HTT aggregate	HPGD inh	ALDH1A1 block	CBFb RUNX1 block
CCOC(=O)N1CCN(C(=O)c2ccc3c(=O)n(CCC4=CCCCC4)c(=O)[nH]c3c2)CC1	6%	-2%	-28%	-6%	6.3µM*	1%
COC(=O)c1c(NC(=O)CCC(=O)O)sc(Cc2ccccc2)c1C	-10%	-6%[10 µM]	-13%[9.22 µM]	·	·	4%
Cc1ccccc1-n1nnnc1SCc1csc(-c2ccccc2)n1	-18%	-17%	?	-15%	7.9µM*	28%
COc1ccc(CNC(=O)c2ccc(C)o2)cc1	7%	-6%[10 µM]	7%	3.5µM*	-9%	10%
Cc1ccc(C)c(NS(=O)(=O)c2cc(C(=O)O)ccc2Cl)c1	·	·	·	-5%	-4%	·
COc1ccc(COC(=O)N/N=C(\C)CC(=O)NCc2ccc(Cl)cc2)cc1	7%	-10%	-4%	·	8%	5%
CCn1c(SCC(=O)c2cc(OC)ccc2OC)nnc1C(C)C	7%	-16%	-9%[9.22 µM]	-16%	28µM*	3%
CCC#CCOCC(=O)Nc1ccccc1	?	-52%	·	-12%	?	21%
Cc1ccn2c(C(=O)NN=C3CCN(C)CC3)c(C)nc2c1	-5%	-9%	-1%	·	2.2µM*	-1%
O=C(Cc1nc2ccccc2[nH]1)c1cccc([N+](=O)[O-])c1	?	16%[10 µM]	0%[9.22 µM]	·	?	-4%
Cc1ccc(C2/C(=C(/O)c3ccccc3)C(=O)C(=O)N2CCN2CCOCC2)o1 (stereo not drawn)	-2%	0%	9%	-2%	?	4%
CC1=C(C(=O)Nc2ccccc2)C(c2ccco2)C(C#N)=C(SCc2ccccc2)N1 (stereo not drawn)	?	3%	-25%	?	?	9%
COC(=O)N1CCC[C@@]2(CCN(C(c3ccccc3)c3ccccc3)C2)C1	·	-7%	·	-11%	3%	·
Cc1ccc(S(=O)(=O)Nc2cc3c(C(=O)Nc4ccccc4)c(C)oc3c3ccccc23)cc1	-6%	-18%[10 µM]	12%	-8%	?	-17%
COc1ccc(-c2csc(N3CCN(C(=O)c4ccco4)CC3)n2)cc1	-1%	-2%	?	-16%	28µM*	-15%
CCOC(=O)c1ccc(N2NC(=O)/C(=C/c3ccc(OC(=O)c4ccco4)c(OC)c3)C2=O)cc1	-5%	·	11%	13µM*	?	-17%
CC[C@H](C)[C@H](NC(=O)[C@H](C)NC(=O)[C@H](Cc1cnc[nH]1)NC(=O)[C@@H]1CCCN1C(=O)CNC(=O)[C@H](CC(C)C)NC(=O)[C@H](CC(C)C)NC(=O)[C@H](Cc1ccc(O)cc1)NC(=O)CNC(=O)[C@H](C)NC(=O)[C@H](CO)NC(=O)[C@H](CC(N)=O)NC(=O)[C@H](CC(C)C)NC(=O)[C@@H](NC(=O)[C@H](Cc1c[nH]c2ccccc12)NC(=O)CN)[C@@H](C)O)C(=O)N[C@@H](CC(=O)O)C(=O)N[C@@H](CC(N)=O)C(=O)N[C@@H](Cc1cnc[nH]1)C(=O)N[C@@H](CCCNC(=N)N)C(=O)N[C@@H](CO)C(=O)N[C@@H](Cc1ccccc1)C(=O)N[C@@H](CO)C(=O)N[C@@H](CC(=O)O)C(=O)N[C@@H](CCCCN)C(=O)N[C@@H](Cc1cnc[nH]1)C(=O)NCC(=O)N[C@@H](CC(C)C)C(=O)N[C@H](C(N)=O)[C@@H](C)O	·	·	·	·	·	5%
O=C(O)/C=C/C(=O)Nc1nccs1	-4%	5%[10 µM]	15%[9.22 µM]	·	0%	7%
Cc1ccc(-c2csc3nnc(SCC(=O)N4CCN(Cc5ccccc5)CC4)n23)cc1	-2%	-28%	-1%	-12%	14µM*	-3%
COCCn1nnnc1C(c1cccs1)N1CCN(c2ccccc2)CC1 (stereo not drawn)	-2%	1%	17%	-4%	6%	-1%
COc1cc(O)oc1C=Nc1ccccc1	?	?	-2%	-26%	20µM*	0%
O=C(CCS(=O)(=O)c1ccc(Br)s1)Nc1ccccc1Br	-19%	·	25%	·	-8%	?
Cc1cccc(CN2CCN(c3nc4nonc4nc3NC3CC3)CC2)c1	-3%	-10%[10 µM]	14%[9.22 µM]	·	16µM*	-10%
COC(=O)c1cc(C)sc1NC(=S)N1CCN(CCc2ccccc2)CC1	8%	2%[10 µM]	-1%	·	14µM*	-2%
Cc1cccc(N)c1-c1c(C)cccc1N	4%	-6%	24%	·	1%	-3%
CC(C)CC(=O)NCCCCc1ccccc1	0%	3%[10 µM]	-13%	16µM*	?	-14%
CC(Sc1nc2ccccc2s1)C(=O)NC1CCCc2ccccc21 (stereo not drawn)	5%	6%[10 µM]	?	-4%	13µM*	-1%
CCCc1nn(-c2ccccc2)c2c1C(c1cccs1)C(C#N)=C(N)O2 (stereo not drawn)	-6%	-7%	-12%	-17%	6%	-9%

Screening results from PubChem.
